Reference: PubChem BioAssay (NCI)
The panel holds about 83,000 compounds, 20% with a hit somewhere; the sample as a whole holds those more often.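 How to read the values: 0–100, growth inhibition (40 = 60% inhibited); 0, no net growth; -100 to 0, cell death (-40 = 40% of starting cells died; -100 = all dead).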 Activity calls are given as the source filed them. Rule for the calls: active = growth percent below 10; inactive = the rest.

Tests used:
Assay in all cases: NCI-60 one-dose screen, 48 h (100 = growth as untreated, 0 = no growth, -100 = all killed)
HCT-15 colon = conditions: 10 µM unless noted
HT29 colon = conditions: 10 µM unless noted
SNB-75 CNS = conditions: 10 µM unless noted
SNB-19 CNS = conditions: 10 µM unless noted
U251 CNS = conditions: 10 µM unless noted
PC-3 prostate = conditions: 10 µM unless noted
SK-MEL-5 melanoma = conditions: 10 µM unless noted
UACC-62 melanoma = conditions: 10 µM unless noted
LOX IMVI melanoma = conditions: 10 µM unless noted
SK-MEL-28 melanoma = conditions: 10 µM unless noted
SK-MEL-2 melanoma = conditions: 10 µM unless noted
EKVX NSCLC = conditions: 10 µM unless noted
SN12C renal = conditions: 10 µM unless noted
UO-31 renal = conditions: 10 µM unless noted
TK-10 renal = conditions: 10 µM unless noted
ACHN renal = conditions: 10 µM unless noted
A498 renal = conditions: 10 µM unless noted
CCRF-CEM leukemia = conditions: 10 µM unless noted
MOLT-4 leukemia = conditions: 10 µM unless noted
CAKI-1 renal = conditions: 10 µM

Measured: growth

Cc1cc[n+](CCCC[n+]2ccc(C)cc2)cc1
inactive: HCT-15 colon 93% | HT29 colon 113% | SNB-75 CNS 106% | SNB-19 CNS 107% | U251 CNS 102% | PC-3 prostate 88.7% | SK-MEL-5 melanoma 99.2% | UACC-62 melanoma 97.5% | LOX IMVI melanoma 94.4% | SK-MEL-28 melanoma 105% | SK-MEL-2 melanoma 124% | EKVX NSCLC 97.2% | SN12C renal 97.4% | UO-31 renal 96% | TK-10 renal 107% | ACHN renal 104% | A498 renal 121% | CCRF-CEM leukemia 91.7% | MOLT-4 leukemia 91.1%

CC1=C[S+](c2ccccc2)c2cccc3cc4ccccc4c1c23 (configuration not stated)
inactive: SK-MEL-28 melanoma 11.5% | ACHN renal 15.3% | A498 renal 27.5%
active: HCT-15 colon 7.56% | HT29 colon 0.469% | SNB-75 CNS -91.1% | SNB-19 CNS -93.6% | U251 CNS -81% | PC-3 prostate 1.38% | SK-MEL-5 melanoma -86.7% | UACC-62 melanoma -85.2% | LOX IMVI melanoma 8.36% | SK-MEL-2 melanoma -65.2% | EKVX NSCLC -1.91% | SN12C renal -60.2% | UO-31 renal -39.5% | TK-10 renal 2.15% | CCRF-CEM leukemia 4.35% | MOLT-4 leukemia -23.5%

CCNC(=O)Oc1ccc(/C(=C(/CC)Cc2ccccc2)c2ccc(OCCN3CCOCC3)cc2)cc1
inactive: HCT-15 colon 39.4% | HT29 colon 28.6% | SNB-75 CNS 70.2% | SNB-19 CNS 76.7% | U251 CNS 52.8% | PC-3 prostate 20.2% | SK-MEL-5 melanoma 39.5% | UACC-62 melanoma 73.2% | LOX IMVI melanoma 50.4% | SK-MEL-28 melanoma 80.6% | SK-MEL-2 melanoma 66.2% | EKVX NSCLC 38.6% | SN12C renal 67.7% | UO-31 renal 23% | TK-10 renal 76.2% | ACHN renal 59.8% | A498 renal 76.9% | CCRF-CEM leukemia 61.7% | MOLT-4 leukemia 10.1%

C/C(=N\N=C1/SCC(=O)N1c1ccccc1)c1ccco1
active: CCRF-CEM leukemia -63.9%
inactive: HCT-15 colon 112% | HT29 colon 136% | SNB-75 CNS 185% | SNB-19 CNS 113% | U251 CNS 102% | PC-3 prostate 94.7% | SK-MEL-5 melanoma 88.8% | UACC-62 melanoma 122% | LOX IMVI melanoma 94.2% | SK-MEL-28 melanoma 112% | SK-MEL-2 melanoma 91.6% | EKVX NSCLC 105% | SN12C renal 131% | UO-31 renal 84.9% | TK-10 renal 96.9% | ACHN renal 106% | A498 renal 89.2% | MOLT-4 leukemia 112%

COc1ccccc1S(=O)(=O)Nc1ccc2c3c(cc(-c4cnn(C)c4)nc13)C(=O)N2C
inactive: HCT-15 colon 27.6% | HT29 colon 18% | SNB-75 CNS 26.6% | SNB-19 CNS 50% | U251 CNS 52% | PC-3 prostate 42.1% | SK-MEL-5 melanoma 29.5% | UACC-62 melanoma 18.2% | LOX IMVI melanoma 10.4% | SK-MEL-28 melanoma 63.1% | SK-MEL-2 melanoma 46.9% | EKVX NSCLC 40.2% | SN12C renal 52.2% | UO-31 renal 23.7% | TK-10 renal 13% | ACHN renal 37.5% | A498 renal 26.8% | CCRF-CEM leukemia 55.5% | MOLT-4 leukemia 44.7%

CCOc1cccc(Nc2nc(N)nc3[nH]c4ccc(O)cc4c23)c1
inactive: HCT-15 colon 85.4% | HT29 colon 93.3% | SNB-75 CNS 46.1% | SNB-19 CNS 70.1% | U251 CNS 79.7% | PC-3 prostate 74.8% | SK-MEL-5 melanoma 54.4% | UACC-62 melanoma 73.8% | LOX IMVI melanoma 36.7% | SK-MEL-28 melanoma 89.3% | SK-MEL-2 melanoma 90.2% | EKVX NSCLC 27.8% | SN12C renal 54.1% | UO-31 renal 36.4% | TK-10 renal 27.2% | ACHN renal 40.8% | A498 renal 51% | CCRF-CEM leukemia 61.7% | MOLT-4 leukemia 53.9%

O=C(NC(=S)Nc1ccc(Cl)cc1)c1ccccc1
inactive: HCT-15 colon 93.6% | HT29 colon 87% | SNB-75 CNS 94.9% | SNB-19 CNS 105% | U251 CNS 96.4% | PC-3 prostate 105% | SK-MEL-5 melanoma 102% | UACC-62 melanoma 85.5% | LOX IMVI melanoma 106% | SK-MEL-28 melanoma 96.2% | SK-MEL-2 melanoma 108% | EKVX NSCLC 78.7% | SN12C renal 98.4% | UO-31 renal 83.1% | TK-10 renal 117% | ACHN renal 101% | A498 renal 103% | CCRF-CEM leukemia 102% | MOLT-4 leukemia 72.8%

CCOC(=O)C1CSC(C)(C(=O)OCC)N1 (configuration not stated)
inactive: HCT-15 colon 101% | HT29 colon 87.9% | SNB-75 CNS 100% | SNB-19 CNS 107% | U251 CNS 106% | PC-3 prostate 95.1% | SK-MEL-5 melanoma 101% | UACC-62 melanoma 105% | LOX IMVI melanoma 98.2% | SK-MEL-28 melanoma 107% | SK-MEL-2 melanoma 99.4% | EKVX NSCLC 94.7% | SN12C renal 104% | UO-31 renal 95.6% | TK-10 renal 91.9% | ACHN renal 110% | A498 renal 118% | CCRF-CEM leukemia 103% | MOLT-4 leukemia 92.8%

CN1CCN(Cn2nc(-c3cc(F)c(Cl)cc3Cl)n(/N=C/c3ccc(N(C)C)cc3)c2=S)CC1
inactive: HCT-15 colon 100% | HT29 colon 99.5% | SNB-75 CNS 78.7% | SNB-19 CNS 71.5% | U251 CNS 95.2% | PC-3 prostate 76.2% | SK-MEL-5 melanoma 79.7% | UACC-62 melanoma 79.4% | LOX IMVI melanoma 79.9% | SK-MEL-28 melanoma 82.1% | SK-MEL-2 melanoma 90.2% | EKVX NSCLC 87.1% | SN12C renal 102% | UO-31 renal 55.5% | TK-10 renal 90.2% | ACHN renal 92.7% | A498 renal 78.8% | CCRF-CEM leukemia 83.5% | MOLT-4 leukemia 99.1%

CCn1cc(/C=C2\Oc3cc(OCC#N)ccc3C2=O)c2cc(OC)ccc21
inactive: HCT-15 colon 21.5% | SNB-75 CNS 19.1% | SNB-19 CNS 29.8% | U251 CNS 24.2% | PC-3 prostate 16.7% | SK-MEL-5 melanoma 24.6% | UACC-62 melanoma 44.6% | LOX IMVI melanoma 33.1% | SK-MEL-28 melanoma 70.5% | SK-MEL-2 melanoma 37.5% | EKVX NSCLC 47.8% | SN12C renal 42.4% | UO-31 renal 45.7% | TK-10 renal 74.2% | ACHN renal 54.2% | A498 renal 62.4% | MOLT-4 leukemia 12.9%
active: HT29 colon 5.44% | CCRF-CEM leukemia 9.65%

COc1cc2ncnc(Oc3ccc(NC(=O)Nc4ccc(C5(C#N)CCCC5)cc4)c4ccccc34)c2cc1OC
active: U251 CNS -49.3%
inactive: HCT-15 colon 74.5% | HT29 colon 35% | SNB-75 CNS 36.1% | SNB-19 CNS 36.7% | PC-3 prostate 56.8% | SK-MEL-5 melanoma 50.2% | UACC-62 melanoma 40% | LOX IMVI melanoma 47.7% | SK-MEL-28 melanoma 64.1% | SK-MEL-2 melanoma 80.9% | EKVX NSCLC 57.7% | SN12C renal 21.3% | UO-31 renal 55.8% | TK-10 renal 24.1% | ACHN renal 29.3% | A498 renal 82.4% | CCRF-CEM leukemia 77.5% | MOLT-4 leukemia 60.9%

Cc1cn(C2CC(F)C(CO)O2)c(=O)[nH]c1=O (configuration not stated)
inactive: HCT-15 colon 107% | HT29 colon 98.9% | SNB-75 CNS 81.8% | SNB-19 CNS 90.1% | U251 CNS 96.7% | PC-3 prostate 93.8% | SK-MEL-5 melanoma 74.4% | UACC-62 melanoma 81.1% | LOX IMVI melanoma 97.7% | SK-MEL-28 melanoma 105% | SK-MEL-2 melanoma 115% | EKVX NSCLC 89.1% | SN12C renal 94.8% | UO-31 renal 77.6% | TK-10 renal 91.9% | ACHN renal 83.7% | A498 renal 112% | CCRF-CEM leukemia 80.7% | MOLT-4 leukemia 57%

O=C(COc1ccc(Cl)cc1)N1CCN(Cc2ccc3c(c2)OCO3)CC1
inactive: HCT-15 colon 96.8% | HT29 colon 112% | SNB-75 CNS 102% | SNB-19 CNS 95.6% | U251 CNS 94.3% | PC-3 prostate 90.3% | SK-MEL-5 melanoma 97.7% | UACC-62 melanoma 81.8% | LOX IMVI melanoma 89.5% | SK-MEL-28 melanoma 116% | SK-MEL-2 melanoma 123% | EKVX NSCLC 85.9% | SN12C renal 91% | UO-31 renal 61.5% | TK-10 renal 116% | CAKI-1 renal 76.6% | A498 renal 84.5% | CCRF-CEM leukemia 97.4% | MOLT-4 leukemia 100%

CC(NCCC(c1ccccc1)c1ccccc1)c1ccccc1 (configuration not stated)
inactive: HCT-15 colon 75% | HT29 colon 13.1% | SNB-75 CNS 87.3% | SNB-19 CNS 90.7% | U251 CNS 61.1% | PC-3 prostate 48% | SK-MEL-5 melanoma 85.8% | UACC-62 melanoma 93.3% | LOX IMVI melanoma 74.6% | SK-MEL-28 melanoma 75.5% | SK-MEL-2 melanoma 79% | EKVX NSCLC 44.1% | SN12C renal 86.4% | UO-31 renal 32.6% | TK-10 renal 57.5% | CAKI-1 renal 42.3% | A498 renal 63.8% | CCRF-CEM leukemia 48% | MOLT-4 leukemia 17.8%

COc1ccc(Cl)cc1NC(=O)c1cc2c([nH]1)-c1nc(N)sc1CCC2
inactive: HCT-15 colon 97.7% | HT29 colon 83.2% | SNB-75 CNS 105% | SNB-19 CNS 112% | U251 CNS 101% | PC-3 prostate 97.8% | SK-MEL-5 melanoma 101% | UACC-62 melanoma 93.1% | LOX IMVI melanoma 91.7% | SK-MEL-28 melanoma 103% | SK-MEL-2 melanoma 98% | EKVX NSCLC 92.5% | SN12C renal 97.4% | UO-31 renal 79.4% | TK-10 renal 97.8% | A498 renal 95.9% | CCRF-CEM leukemia 86.7% | MOLT-4 leukemia 62%

COc1cccc(C2CC(c3cc(OC)c(OC)c(OC)c3)=NN2)c1 (configuration not stated)
inactive: HCT-15 colon 67.3% | HT29 colon 37.1% | SNB-75 CNS 74.4% | SNB-19 CNS 77.2% | U251 CNS 85.6% | PC-3 prostate 69.1% | SK-MEL-5 melanoma 83.7% | UACC-62 melanoma 82.4% | LOX IMVI melanoma 61% | SK-MEL-28 melanoma 101% | SK-MEL-2 melanoma 94% | EKVX NSCLC 117% | SN12C renal 91.8% | UO-31 renal 94.9% | TK-10 renal 106% | ACHN renal 94.3% | A498 renal 82.2% | MOLT-4 leukemia 81.2%
